# Values without a mark were called inactive.
# System: Vero E6 infected with SARS-CoV-2
# Assay: inhibition of SARS-CoV-2 cytopathic effect; higher = more antiviral protection, active = above 15
# Conditions: 833.33 nM; 48 h
row,SMILES,inhibition of SARS-CoV-2 cytopathic effect [%]
1,Cc1onc(-c2ccccc2Cl)c1C(=O)N[C@@H]1C(=O)N2[C@@H]1SC(C)(C)[C@@H]2C(=O)O [cloxacillin],3.43
2,CC(C)Cn1cnc2c1c(=O)n(C)c(=O)n2C [isbufylline],-0.05
3,CNC(=O)[C@H](Cc1ccccc1)NC(=O)[C@H](CC(C)C)[C@H](CSc1cccs1)C(=O)NO [batimastat],-9.99
4,O=C(Nc1ccccc1)OCC(CN1CCCCC1)OC(=O)Nc1ccccc1 (stereo not given) [diperodon],-2.3
5,CC(C[N+](C)(C)C)OC(N)=O (stereo not given) [bethanechol],-5.89
6,Cc1ncc([N+](=O)[O-])n1CC(O)CN1CCOCC1 (stereo not given) [morinidazole],-1.22
7,Cc1nnc(C(C)C)n1C1C[C@H]2CC[C@@H](C1)N2CC[C@H](NC(=O)C1CCC(F)(F)CC1)c1ccccc1 (stereo in doubt) [maraviroc],-0.21
8,O=c1[nH]cnc2nc[nH]c12 [hypoxanthine],0.21
9,CCC(=N\O)/C(C)=C/c1ccc(F)cc1,-0.42
10,Cc1cc(/C=C2\SC(=O)N(c3ccccc3)C2=O)c(C)n1-c1cccnc1,1.52
11,CC(C)(COP(=O)(O)OP(=O)(O)OC[C@H]1O[C@@H](n2cnc3c(N)ncnc32)[C@H](O)[C@@H]1OP(=O)(O)O)[C@@H](O)C(=O)NCCC(=O)NCCS [coenzyme-A],1.91
12,O=c1[nH]c(=O)n([C@H]2C[C@H](O)[C@@H](CO)O2)cc1Br [broxuridine],3.59
13,NC(=O)NC(=O)Cc1ccccc1 [phenacemide],0.89
14,O=C(OOC(=O)c1ccccc1)c1ccccc1 [benzoyl-peroxide],-1.86
15,Cc1ccc(NC(=O)c2ccc(CN3CCN(C)CC3)cc2)cc1Nc1nc(-c2cccnc2)cs1 [masitinib],1.93
16,FC(F)(F)c1cc(NC(=S)Nc2ccc(Br)cc2-c2nnn[nH]2)cc(C(F)(F)F)c1,3.36
17,Cc1cc(C)c(NC(=O)C2CC3CCC2C3)c(C)c1 (stereo not given),-0.39
18,O=[N+]([O-])c1cc([N+](=O)[O-])c(/C=C/c2ccc(Cl)c(Cl)c2)cc1/C=C/c1ccc(Cl)c(Cl)c1,-5.26
19,CO[C@H]1CC=C2CCN3CCC4=C(CC(=O)OC4)[C@]23C1,0.73
20,CN1C(=O)C(F)=C[C@]2(C)[C@H]3CC[C@]4(C)[C@@H](C(=O)NCc5nc6cccnc6[nH]5)CC[C@H]4[C@@H]3CC[C@@H]12,2.35
21,CN1CCC(COc2cnc(-c3cccc(Cn4nc(-c5cccc(C#N)c5)ccc4=O)c3)nc2)CC1,2.63
22,C[C@]12CC[C@@H]3c4ccc(O)cc4CC[C@H]3[C@@H]1CC[C@@H]2O [estradiol],-2.04
23,Nc1nc2c(ncn2COCCO)c(=O)[nH]1 [acyclovir],7.16
24,N#Cc1ccccc1OCC(O)CNCCNC(=O)Nc1ccccc1 (stereo not given),0.35
25,O=C(Cc1cccc(OC(F)(F)F)c1)Nc1ccc(CCCCc2nnc(NC(=O)Cc3ccccn3)s2)nn1,-5.17
26,CN1CCCN=C1/C=C/c1cccs1 [pyrantel-pamoate],0.63

# Same assay, conditions: 10000 nM; 48 h
row,SMILES,inhibition of SARS-CoV-2 cytopathic effect
1,CC(=O)OCC1=C(C(=O)O)N2C(=O)[C@@H](N)[C@H]2SC1 [7-aminocephalosporanic-acid],3.59%
2,O[C@@H](CN1CCC(Cc2ccc(F)cc2)CC1)c1ccc(Cl)cc1 (racemic) [eliprodil],-0.42%
3,CCCCOc1ccc(C(=O)Nc2ccc(F)cc2F)cc1,-1.07%
4,CC(C)Nc1cccnc1N1CCN(C(=O)c2cc3cc(NS(C)(=O)=O)ccc3[nH]2)CC1 [delavirdine],2.87%
5,COc1ccc2ccc(=O)oc2c1CC=C(C)C [osthol],2.49%
6,CCN(CC)CCNC(=O)c1cc(Br)c(N)cc1OC [bromopride],-1.74%
7,O=C(O)c1c(Sc2ccccc2)c2cc(Cl)ccc2n1Cc1ccc(Cl)cc1,1.7%
8,CC[C@@H](C)Nc1cc(C(=O)N[C@H]2C[C@H]3CC[C@@H](C2)N3c2ccc(C(=O)C3CC3)cn2)c(C)cc1C(N)=O,1.28%
9,CC1(C)CC(Oc2ccc(-c3ccc(-c4cn[nH]c4)cc3O)nn2)CC(C)(C)N1,-14.9%
10,O=C(/C=C\n1cnc(-c2cc(C(F)(F)F)cc(C(F)(F)F)c2)n1)NNc1cnccn1 [selinexor],-8.85%
11,CCCCc1ccc(O)cc1O [rucinol],0.4%
12,Nc1ncnc2c1ncn2[C@@H]1O[C@H](CO)C[C@H]1O [cordycepin],-3.28%
13,COc1cc(NC(=O)c2ccccn2)ccc1Cl,1.18%
14,Cc1onc(-c2ccccc2Cl)c1C(=O)N[C@@H]1C(=O)N2[C@@H]1SC(C)(C)[C@@H]2C(=O)O [cloxacillin],1.27%
15,CC(C)Cn1cnc2c1c(=O)n(C)c(=O)n2C [isbufylline],1.65%
16,CNC(=O)[C@H](Cc1ccccc1)NC(=O)[C@H](CC(C)C)[C@H](CSc1cccs1)C(=O)NO [batimastat],-12.5%
17,O=C(Nc1ccccc1)OCC(CN1CCCCC1)OC(=O)Nc1ccccc1 (stereo not given) [diperodon],-5.11%
18,CC(C[N+](C)(C)C)OC(N)=O (stereo not given) [bethanechol],-6.25%
19,Cc1ncc([N+](=O)[O-])n1CC(O)CN1CCOCC1 (stereo not given) [morinidazole],-0.64%
20,Cc1nnc(C(C)C)n1C1C[C@H]2CC[C@@H](C1)N2CC[C@H](NC(=O)C1CCC(F)(F)CC1)c1ccccc1 (stereo in doubt) [maraviroc],2.92%

row,SMILES,inhibition of SARS-CoV-2 cytopathic effect
1,O=c1[nH]cnc2nc[nH]c12 [hypoxanthine],2.46%
2,CCC(=N\O)/C(C)=C/c1ccc(F)cc1,-0.21%
3,Cc1cc(/C=C2\SC(=O)N(c3ccccc3)C2=O)c(C)n1-c1cccnc1,2.29%
4,CC(C)(COP(=O)(O)OP(=O)(O)OC[C@H]1O[C@@H](n2cnc3c(N)ncnc32)[C@H](O)[C@@H]1OP(=O)(O)O)[C@@H](O)C(=O)NCCC(=O)NCCS [coenzyme-A],2.93%
5,O=c1[nH]c(=O)n([C@H]2C[C@H](O)[C@@H](CO)O2)cc1Br [broxuridine],0.04%
6,NC(=O)NC(=O)Cc1ccccc1 [phenacemide],0.35%
7,O=C(OOC(=O)c1ccccc1)c1ccccc1 [benzoyl-peroxide],-0.05%
8,Cc1ccc(NC(=O)c2ccc(CN3CCN(C)CC3)cc2)cc1Nc1nc(-c2cccnc2)cs1 [masitinib],44.8% (active)
9,FC(F)(F)c1cc(NC(=S)Nc2ccc(Br)cc2-c2nnn[nH]2)cc(C(F)(F)F)c1,0.52%
10,Cc1cc(C)c(NC(=O)C2CC3CCC2C3)c(C)c1 (stereo not given),2.61%
11,O=[N+]([O-])c1cc([N+](=O)[O-])c(/C=C/c2ccc(Cl)c(Cl)c2)cc1/C=C/c1ccc(Cl)c(Cl)c1,-2.22%
12,CO[C@H]1CC=C2CCN3CCC4=C(CC(=O)OC4)[C@]23C1,1.37%
13,CN1C(=O)C(F)=C[C@]2(C)[C@H]3CC[C@]4(C)[C@@H](C(=O)NCc5nc6cccnc6[nH]5)CC[C@H]4[C@@H]3CC[C@@H]12,1.08%
14,CN1CCC(COc2cnc(-c3cccc(Cn4nc(-c5cccc(C#N)c5)ccc4=O)c3)nc2)CC1,9.19%
15,C[C@]12CC[C@@H]3c4ccc(O)cc4CC[C@H]3[C@@H]1CC[C@@H]2O [estradiol],-1.69%
16,Nc1nc2c(ncn2COCCO)c(=O)[nH]1 [acyclovir],2.2%
17,N#Cc1ccccc1OCC(O)CNCCNC(=O)Nc1ccccc1 (stereo not given),-2.72%
18,O=C(Cc1cccc(OC(F)(F)F)c1)Nc1ccc(CCCCc2nnc(NC(=O)Cc3ccccn3)s2)nn1,-3.68%
19,CN1CCCN=C1/C=C/c1cccs1 [pyrantel-pamoate],-3.05%

# From the supplement of paper PMC13380429
